Among all 390,000 compounds or so, about 2,600 (0.67%) were called active. This excerpt belongs to a sample that is enriched for actives. Unmarked numbers belong to inactive results.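 The calls were made as follows: active = mean inhibition of replicates at least 50% and at least half of replicates each reaching 50%; inconclusive = half or more replicates reach 50% but mean below 50%; inactive = the rest.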

This test deals with Transforming acidic coiled-coil-containing protein 3 (Homo sapiens) (UniProt Q9Y6A5). Briefly: disruptors of ARNT/TACC3 protein interaction, primary screen, biochemical, AlphaScreen, single concentration (AID 623870).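 Also: 0% = complete ARNT plus TACC3 wells and 100% = ARNT alone without TACC3.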 The settings on record: AlphaScreen His-ARNT PAS-B/GST-TACC3 binding, luminescence; at 9.99 µM; stronger effect = higher value; TACC3 fragment carries E629A point mutation. (In general: Alpha assays give light when donor and acceptor beads are brought close together.)
`O=C(COc1ccccc1F)Nc1nc(-c2ccccn2)cs1`: the inhibition – broadly, the change of the read-out against control, counted positive when it falls – was 69.7% (active).

With `CC1=NNC(=O)C1CC(=O)N/N=C/c1ccncc1` (centres undefined), the inhibition was 3.25%.

As for `C[C@@H]1CN([C@@H](C)CO)C(=O)c2cc(-c3cccc(F)c3)cnc2O[C@@H]1CN(C)Cc1ccccc1`, the inhibition was 1.97%.

For the molecule `COCCCNC(=O)Cn1cc(C(=O)C2CC2)c2ccccc21`, the inhibition is 1.82%.

Take `CCOc1cccc(/C=N/N2C(=O)CSC2=S)c1O`: the inhibition is 59.8% (active).

Consider `C[C@@H]1CN([C@H](C)CO)C(=O)Cc2cc(NC(=O)CCCN(C)C)ccc2O[C@H]1CN(C)CC1CCCCC1`, for which the inhibition was 0.403%.

Take `CCOC(=O)c1ccc(NC(=O)C2CC(=O)Nc3nc4ccccc4n32)cc1` (centres undefined): the inhibition was 1.15%.

For `CC(C)CC#Cc1ccc2c(c1)O[C@H](CN(C)C(=O)c1cccnc1)[C@@H](C)CN([C@H](C)CO)S2(=O)=O`, the inhibition was -3.52%.

As to `COc1cc(C(=O)NCc2ccc(-n3cccc3)cc2)cc(OC)c1OC`, the inhibition is -1.7%.

`C[C@H]1CN([C@@H](C)CO)C(=O)c2cc(/C=C/c3ccccc3)cnc2O[C@H]1CN(C)Cc1cccc(C(=O)O)c1`: the inhibition is -2.95%.

For `Cc1nc2ccccc2nc1N/N=C/c1ccc(O)cc1O`, the inhibition was 69.6% (active).

`Cc1ccc(Oc2ccc3c(c2)C(=O)N(c2cccc4cccnc24)C3=O)cc1`: the inhibition is 1.71%.

For the molecule `O=C(C[C@@H]1C[C@@H]2c3cc(NC(=O)C4CCC4)ccc3O[C@@H]2[C@@H](CO)O1)NCc1ccccc1`, the inhibition was -8.97%.

Take `CCOC(=O)N1CCN(C(=O)C2CCN(c3ncnc4c3sc3cccc(F)c34)CC2)CC1`: the inhibition was -0.287%.

For `O=C(N[C@H]1CC[C@H](CCNS(=O)(=O)c2ccc(F)cc2)O[C@H]1CO)c1cccc(F)c1`, the inhibition is 3.52%.

`C[C@@H]1CN([C@H](C)CO)C(=O)c2cc(NC(=O)Nc3ccccc3)ccc2O[C@@H](C)CCCCO[C@@H]1CN(C)S(=O)(=O)c1ccc(F)cc1`: the inhibition is -3.52%.

On to `CCCC(NC(=O)c1ccco1)c1nc2ccccc2[nH]1` (centres undefined), for which the inhibition was -4.8%.

Turning to `Cc1cc(C(=O)Nc2ccc3c(c2)C(=O)N(C)[C@@H]2CC[C@H](CC(=O)NC4CCCC4)O[C@@H]2CO3)no1`, the inhibition is -1.61%.

Consider `CC(C)NC(=O)N(C)C[C@H]1OCCCC[C@H](C)Oc2ccc(NC(=O)CCCN(C)C)cc2C(=O)N([C@@H](C)CO)C[C@H]1C`, for which the inhibition is -0.512%.

(Values after PubChem BioAssay AID623870 (Broad Institute, 2012).)
